Where “and” joins values, the source holds several entries; their conditions need not be identical. Equal values may be shown once. Inconclusive results are not listed. A call without a number means that no potency is given here. Where a structure was tested more than once in an assay, its records may differ in their call. Calls of active or inactive are those of the source. Unless noted, calls come from the whole dose curve; as a rule, active = well fitted curve in the direction sought with a large enough effect in the repeat runs; inconclusive = weak or mixed curves; inactive = no such curve, though single readings can be large; an effect the other way counts as inactive or inconclusive.
What was measured:
[1] = qHTS assay to identify small molecule agonists of the RXR signaling pathway - cell viability counter screen (AID 1159529); note: nearly all actives have a fitted effect of over 50% in size; note: potency is the fitted concentration of half-maximal effect
Procedure, shortened: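 Steps: seed RXR-alpha-UAS-bla HEK 293T cells in assay medium containing 2% charcoal-stripped FBS; incubate 5 hr; add compounds in DMSO; incubate 16 hr at 37 C; after the bla read, add CellTiter-Glo and read luminescence at 30 min.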

[2] = qHTS assay to identify small molecule antagonists of the retinoid acid receptor (RAR) signaling pathway - cell viability counter screen (AID 1159551); note: nearly all actives have a fitted effect of over 35% in size; note: potency is the fitted concentration of half-maximal effect
Procedure, shortened: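 C3RL4 RARE-luciferase line; cpds + retinol 1 uM final, 6 h, 37 C/5% CO2; CellTiter-Glo ATP luminescence, 30 min RT.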

[3] = qHTS assay to identify small molecule antagonists of the retinoic acid receptor (RAR) signaling pathway (AID 1159552; note: nearly all actives have a fitted effect of over 50% in size; note: potency is the fitted concentration of half-maximal effect)
Procedure, shortened: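 Retinol at 1 uM final stimulated RARE-luciferase expression in C3RL4 cells exposed to test compounds for 6 hr at 37 C. Reduced luminescence, read 30 min after detection reagent, indicated pathway antagonism.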

[4] = target: Luciferin 4-monooxygenase (Photinus pyralis) (UniProt P08659); experiment: qHTS assay to identify small molecule inhibitors of firefly luciferase (AID 1224835); note: nearly all actives have a fitted effect of over 25% in size; note: potency is the fitted concentration of half-maximal effect
Luciferin 4-monooxygenase (Photinus pyralis), sequence (P08659 whole entry, looked up): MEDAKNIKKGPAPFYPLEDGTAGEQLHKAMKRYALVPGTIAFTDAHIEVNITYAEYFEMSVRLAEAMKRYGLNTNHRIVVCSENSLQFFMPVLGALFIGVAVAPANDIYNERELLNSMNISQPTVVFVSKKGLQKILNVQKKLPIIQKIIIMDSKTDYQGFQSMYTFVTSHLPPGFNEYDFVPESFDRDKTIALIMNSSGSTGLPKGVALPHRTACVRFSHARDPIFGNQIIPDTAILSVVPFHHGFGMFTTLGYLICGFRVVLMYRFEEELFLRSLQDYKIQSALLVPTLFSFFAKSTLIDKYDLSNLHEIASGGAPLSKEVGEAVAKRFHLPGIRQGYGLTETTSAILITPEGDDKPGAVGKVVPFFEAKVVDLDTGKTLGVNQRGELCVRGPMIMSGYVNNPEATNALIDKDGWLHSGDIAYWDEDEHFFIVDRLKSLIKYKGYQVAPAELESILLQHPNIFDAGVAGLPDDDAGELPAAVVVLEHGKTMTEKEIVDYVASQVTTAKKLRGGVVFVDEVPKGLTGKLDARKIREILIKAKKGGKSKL
Procedure, shortened: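 Inhibition of purified Photinus luciferase is measured by luminescence. Substrate levels (D-luciferin, ATP) sit at their KM values. Each compound is tested in a concentration series.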

[5] = qHTS assay to identify small molecule agonists of the constitutive androstane receptor (CAR) signaling pathway - cell viability counter screen (AID 1224836); note: nearly all actives have a fitted effect of over 45% in size; note: potency is the fitted concentration of half-maximal effect
Procedure, shortened: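 Cells were seeded and incubated 4 hrs. Compounds were added across 15 concentrations together with PK11195 at 0.75 uM final. Plates were incubated 23 hrs at 37 C. CellTiter-Fluor was added and fluorescence measured.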

[6] = qHTS assay to identify small molecule antagonists of the constitutive androstane receptor (CAR) signaling pathway - cell viability counter screen (AID 1224837); note: nearly all actives have a fitted effect of over 45% in size; note: potency is the fitted concentration of half-maximal effect
Procedure, shortened: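 Read-out: CellTiter-Fluor fluorescence after 23 hr at 37 C/5% CO2. Cells: HepG2 double-stable for hCAR and CYP2B6-2.2kb. Compounds tested at 15 concentrations in the presence of CITCO, final concentration 50 nM.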

[7] = target: Nuclear receptor subfamily 1 group I member 3 (Homo sapiens) (UniProt Q14994); experiment: qHTS assay to identify small molecule antagonists of the constitutive androstane receptor (CAR) signaling pathway (AID 1224838);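 note: HepG2 cells stably expressing hCAR with CYP2B6 luciferase reporter stimulated by CITCO; nearly all actives have a fitted effect of over 40% in size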; note: potency is the fitted concentration of half-maximal effect
Nuclear receptor subfamily 1 group I member 3 (Homo sapiens), sequence (Q14994 whole entry, looked up): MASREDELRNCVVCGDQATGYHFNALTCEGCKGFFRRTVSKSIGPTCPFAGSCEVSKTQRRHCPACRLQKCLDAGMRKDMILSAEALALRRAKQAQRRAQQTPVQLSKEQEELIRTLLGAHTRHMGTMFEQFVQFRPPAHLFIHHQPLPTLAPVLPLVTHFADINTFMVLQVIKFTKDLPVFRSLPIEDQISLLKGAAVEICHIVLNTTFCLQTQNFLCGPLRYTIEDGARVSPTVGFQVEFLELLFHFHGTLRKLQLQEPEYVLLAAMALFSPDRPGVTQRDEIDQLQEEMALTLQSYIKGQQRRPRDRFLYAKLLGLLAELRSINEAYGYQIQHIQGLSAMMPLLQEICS
Procedure, shortened: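 Read-out: ONE-Glo luciferase luminescence after 30 min at room temperature. HepG2-CYP2B6-hCAR double-stable cells, compounds in 15-point titration plus 50 nM CITCO final, 24 h at 37 C/5% CO2.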

[8] = qHTS assay to identify small molecule antagonists of the estrogen related receptor signaling pathway with the pleiotropic PPARgamma coactivator (PGC) from Tox21 10K library - cell viability counter screen (AID 1224840; active = well fitted cell-killing curve with a large enough effect in the repeat runs, not every such curve was filed as active; note: nearly all actives have a fitted effect of over 40% in size; note: potency is the fitted concentration of half-maximal effect)
Procedure, shortened: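 Fluorescence read-out of CellTiter-Fluor viability reagent, added after cells had been exposed to compound in DMSO for 17.5 h at 37 C; 30 min development at 37 C/5% CO2. Cells: PGC/ERR line, 2,000/well.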

[9] = qHTS assay to identify small molecule antagonists of the estrogen related receptor signaling pathway with the pleiotropic PPARgamma coactivator (PGC) from Tox21 10K library (AID 1224841; call rule not given here; note: actives are mostly falling curves and most rising ones were filed inactive; nearly all actives have a fitted effect of over 50% in size; note: potency is the fitted concentration of half-maximal effect)
Procedure, shortened: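 Luminescence read-out (One-Glo luciferase reagent, 30 min at room temperature) from PGC/ERR cells exposed to DMSO-dissolved test compounds for 18 h at 37 C; cells, 2,000 per well, had been preincubated 6 h before compound transfer.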

[10] = qHTS assay to identify small molecule agonists of the estrogen related receptor signaling pathway with the pleiotropic PPARgamma coactivator (PGC) from Tox21 10K library (AID 1224842); note: nearly all actives have a fitted effect of over 15% in size
Procedure, shortened: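 Luminescence from One-Glo (30 min, room temperature) measured after PGC/ERR cells had 18 h at 37 C with pinned compound (23 nL in DMSO). Cells had been seeded at 2,000 per well and pre-incubated 6 h.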

[11] = target: Thyrotropin receptor (Homo sapiens) (UniProt P16473); experiment: qHTS assay to identify small molecule agonists of the thyroid stimulating hormone receptor (TSHR) signaling pathway (AID 1224843; calls by dose curve; note: nearly all actives have a fitted effect of over 45% in size; note: potency is the fitted concentration of half-maximal effect)
Thyrotropin receptor (Homo sapiens), sequence (P16473 whole entry, looked up): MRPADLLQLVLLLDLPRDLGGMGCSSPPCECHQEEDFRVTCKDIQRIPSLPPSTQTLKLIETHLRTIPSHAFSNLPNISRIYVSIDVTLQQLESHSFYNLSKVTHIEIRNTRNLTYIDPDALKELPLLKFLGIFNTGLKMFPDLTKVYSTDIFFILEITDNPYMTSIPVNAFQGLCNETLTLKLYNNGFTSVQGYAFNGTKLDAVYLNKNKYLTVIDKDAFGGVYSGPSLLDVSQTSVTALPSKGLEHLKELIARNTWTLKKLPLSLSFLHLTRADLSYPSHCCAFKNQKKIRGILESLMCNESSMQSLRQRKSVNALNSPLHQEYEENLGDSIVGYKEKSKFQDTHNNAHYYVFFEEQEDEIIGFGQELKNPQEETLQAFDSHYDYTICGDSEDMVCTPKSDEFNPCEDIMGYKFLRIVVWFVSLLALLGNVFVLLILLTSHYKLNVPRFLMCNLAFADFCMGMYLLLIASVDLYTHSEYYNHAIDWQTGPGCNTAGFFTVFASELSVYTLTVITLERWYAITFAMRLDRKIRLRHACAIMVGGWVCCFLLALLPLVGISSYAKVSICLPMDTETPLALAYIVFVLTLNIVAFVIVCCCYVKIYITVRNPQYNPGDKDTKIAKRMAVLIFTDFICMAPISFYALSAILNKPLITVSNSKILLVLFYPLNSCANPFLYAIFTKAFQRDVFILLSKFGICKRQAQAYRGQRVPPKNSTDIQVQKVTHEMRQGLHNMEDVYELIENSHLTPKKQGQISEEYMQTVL
Procedure, shortened: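 Agonist activity read as cAMP rise via d2/cryptate HTRF competition, 1 h room-temperature detection, in HEK293 cells expressing TSHR. Fifteen-point titrations, each run in triplicate, with a 30 min room-temperature incubation beforehand.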

[12] = qHTS assay to identify small molecule agonists of the hypoxia (HIF-1) signaling pathway - cell viability counter screen (AID 1224844; calls by dose curve; note: nearly all actives have a fitted effect of over 50% in size; note: potency is the fitted concentration of half-maximal effect)
Procedure, shortened: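 CellTiter-Glo luminescence read-out, 30 min RT, taken in the same wells as the beta-lactamase HRE reporter assay; HRE-bla ME-180 cells, 0.5% dialyzed FBS, 17 hr compound treatment at 37C, 5% CO2.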

[13] = qHTS assay to identify small molecule agonists of the retinoic acid receptor (RAR) signaling pathway (AID 1159553); details: C3RL4 RARE luciferase reporter, agonist, 6 h; activation: at 73.3 µM (top of the series) unless noted
Procedure, shortened: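 RARE-luc C3RL4 cells; overnight attachment 37 C/5% CO2; compound (DMSO) 6 hr; luciferase reagent, 30 min RT; luminescence read-out.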

[14] = qHTS assay to identify small molecule antagonists of the estrogen related receptor (ERR) signaling pathway from Tox21 library - cell viability counter screen (AID 1224834); note: nearly all actives have a fitted effect of over 30% in size; note: potency is the fitted concentration of half-maximal effect
Procedure, shortened: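 Multiplexed viability counter screen in ERR cells: 17.5 h compound exposure at 37 C, CellTiter-Fluor added, 30 min at 37 C/5% CO2, fluorescence read.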

[15] = target: Nuclear receptor subfamily 1 group I member 3 (Homo sapiens) (UniProt Q14994); experiment: qHTS assay to identify small molecule agonists of the constitutive androstane receptor (CAR) signaling pathway (AID 1224839); note: nearly all actives have a fitted effect of over 15% in size; note: potency is the fitted concentration of half-maximal effect;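 for activation: HepG2 cells stably carrying human CAR and a CYP2B6 luciferase reporter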
Procedure, shortened: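 Cells were plated and incubated 4 hrs, then dosed with compounds at 15 concentrations. PK11195 was added to 0.75 uM final. After 24 hrs at 37 C, luciferase luminescence was measured.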

Row | Structure (SMILES) | Potency [1] | Potency [2] | Potency [3] | Potency [4] | Potency [5] | Potency [6] | Potency [7] | Potency [8] | Potency [9] | Potency [10] | Potency [11] | Potency [12] | Potency [13] | Potency [14] | Potency [15]
1 | COP(=S)(OC)SCn1nnc2ccccc2c1=O | inactive | inactive | 60 µM (active) | 39.1 µM (active) and 39.9 µM (active) | inactive | inactive | inactive | inactive | 61.1 µM (active) | inactive | inactive | inactive |  |  | 
2 | [CH3][Sn]([Cl])([Cl])[Cl] | inactive |  | inactive | inactive | inactive | inactive | inactive | inactive |  |  | inactive | inactive | inactive | inactive | inactive
3 | C=CC(Cl)CCl (stereo unspecified) | inactive |  | inactive | inactive | inactive | inactive | inactive | inactive |  |  | inactive | inactive | inactive | inactive | inactive
4 | CCCCCCCC[N+](C)(CCCCCCCC)CCCCCCCC | 346 nM (active) and 15.5 µM (active) and 6.16 µM (active) | 27.3 µM (active) and 61.2 µM (active) | 4.85 µM (active) and 9.7 µM (active) and 13.7 µM (active) |  |  | 19.3 µM (active) and 13.7 µM (active) and 17.2 µM (active) | 17.2 µM (active) and 15.4 µM (active) | 9.67 µM (active) and 1.37 µM (active) and 13.7 µM (active) |  |  |  | 15.5 µM (active) and 9.79 µM (active) and 19.5 µM (active) |  | 17.2 µM (active) and 1.72 µM (active) and 21.7 µM (active) | inactive
5 | CCC[CH2][Sn]([Cl])([Cl])[CH2]CCC | 1.76 µM (active) and 3.09 µM (active) | 13.9 µM (active) and 27.3 µM (active) | 310 nM (active) and 344 nM (active) |  |  | 874 nM (active) and 864 nM (active) | 552 nM (active) and 686 nM (active) | 492 nM (active) and 486 nM (active) | 196 nM (active) and 96.9 nM (active) | inactive |  | 624 nM (active) and 977 nM (active) |  | 981 nM (active) and 1.09 µM (active) | inactive
6 | [Cl-].[Cl-].[Cl-].[Fe+3] | inactive | inactive |  |  |  | inactive |  | inactive |  |  |  | inactive |  | inactive | 
7 | CC(C)(c1ccccc1)c1ccc(O)c(C(C)(C)c2ccccc2)c1 | 13.7 µM (active) and 15.5 µM (active) | 54 µM (active) and 61.1 µM (active) | 27.1 µM (active) and 27.3 µM (active) | inactive |  |  |  | 54 µM (active) and 54.5 µM (active) | 48.1 µM (active) | inactive | 54.5 µM (active) | 21.7 µM (active) and 21.9 µM (active) |  | 54 µM (active) and 54.5 µM (active) | 7.7 µM (active)
8 | C[N+](C)(C)CC(=O)[O-] | inactive | inactive |  | inactive | inactive | inactive |  | inactive |  |  |  | inactive |  | inactive | 
9 | N#CCCCCC#N | inactive | inactive |  | inactive |  | inactive | inactive | inactive | inactive | inactive | inactive | inactive |  | inactive | inactive
10 | CCOS(=O)(=O)OCC | inactive | inactive |  |  |  | inactive | inactive | inactive |  |  | inactive | inactive |  | 54.5 µM (active) and inactive | inactive
11 | CC(C)(O)C#N | inactive | inactive | inactive |  |  | inactive | inactive | inactive |  |  | inactive | inactive | inactive | inactive | inactive
12 | ClCc1ccccn1 | inactive | inactive |  | inactive | inactive | inactive | inactive | inactive |  |  | inactive | inactive |  | inactive | inactive
13 | ClC(Cl)(Cl)c1ccccc1 | inactive | inactive |  | inactive | inactive | inactive | inactive | inactive |  |  | inactive | inactive |  | inactive | inactive
14 | CCNCC | inactive | inactive |  |  | inactive | inactive |  | inactive | inactive | inactive | inactive | inactive |  | inactive | 
15 | COC(=O)Nc1nc2ccccc2[nH]1 | inactive |  | inactive | inactive | inactive | inactive | inactive | inactive |  |  | inactive | inactive | inactive | inactive | 
16 | CC[n+]1c(-c2ccccc2)c2cc(N)ccc2c2ccc(N)cc21 | inactive | inactive |  | inactive | 48.3 µM (active) | 30.5 µM (active) | 21.6 µM (active) and 13.3 µM (active) | 24.2 µM (active) |  |  |  | 21.8 µM (active) and inactive |  | 24.2 µM (active) and 6.68 µM (active) | inactive
17 | O=[N+]([O-])/N=C1\NCCN1Cc1ccc(Cl)nc1 | inactive |  | inactive | inactive | inactive | inactive | inactive | inactive | inactive | inactive | inactive | inactive | inactive | inactive | inactive
18 | CC1CC(=O)O1 (stereo unspecified) | inactive | inactive | inactive |  |  | inactive |  | inactive |  |  | inactive | inactive | inactive | inactive | 
19 | Cc1cc(Cl)ccc1N=CN(C)C | inactive | inactive |  | inactive |  | inactive |  | inactive | inactive | inactive | inactive | inactive |  | inactive | 
20 | Clc1ccc(C(Cl)(Cl)Cl)cc1 | inactive | inactive | inactive |  | inactive | inactive |  | inactive | inactive | inactive | inactive | inactive | inactive | inactive | 

Reference: PubChem BioAssay (Tox21)
